According to PubChem BioAssay AID1508625 (Wald Lab, School of Medicine, Case Western Reserve …, 2021):

Assay: enhancers of NK cell killing of ovarian tumor cells, primary screen, imaging, OVCAR3, primary NK cells, calcein-AM imaging (AID 1508625);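 note: compound given to NK cells 16 h before adding targets at 1.5 to 1 ratio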
Conditions: OVCAR3 lysis by primary NK cells, at 5 µM; z-score: measured here: robust Z-score, single-point normalisation

SMILES | corrected activity, negative = more killing [%] | z-score
O=C(O)c1cccc(N2C(=O)c3ccc(C(=O)c4ccc5c(c4)C(=O)N(c4cccc(C(=O)O)c4)C5=O)cc3C2=O)c1 | -1.17 | -0.363
COC(=O)c1cc(NC(=O)c2cc3nc(-c4ccc(Cl)cc4)cc(C(F)(F)F)n3n2)cc(C(=O)OC)c1 | -8 | -2.54
Cc1nnc(NC(=O)CSc2nc3c(c(=O)n2-c2ccccc2)SCC3)s1 | -0.367 | -0.0912
COc1ccc(-c2n[nH]c(=S)o2)cc1 | -4.44 | -1.69
CCOC(=O)C1=C(N)OC2=C(C(=O)CC(C)(C)C2)C1c1ccc(O)cc1 (stereo not given) | -4.12 | -1.28
Cc1cc(C)c(CSc2nnc(C)s2)c(C)c1 | -5.76 | -1.78
N#Cc1cc2c(N)c(C(=O)Nc3ccccc3Oc3ccccc3)sc2nc1N | 0.0831 | 0.0248
O=C1C2C(c3ccc([N+](=O)[O-])cc3)OC3(C(=O)c4ccccc4C3=O)C2C(=O)N1c1ccc(Cl)cc1 (stereo not given) | -3.68 | -1.14
CCOc1ccc(N2CC(C(=O)Nc3cc(C)ccn3)CC2=O)cc1 (stereo not given) | -3.29 | -1.23
COC(=O)C1C(=O)C2=C(CC1C)NC(C)=C(C(=O)OC1CCCC1)C2c1ccccc1OC(C)C (stereo not given) | -2.11 | -0.524
Cc1ccc(N2CCN(c3ccc(N4C(=O)C5CCCCC5C4=O)cc3[N+](=O)[O-])CC2C)cc1 (stereo not given) | -4.67 | -1.7
COc1ccc(-c2nn(-c3ccccc3)cc2C(=O)OCc2ccccc2)cc1 | -2.27 | -1.22
CC1=NNC(=O)C1CCC(=O)NN=Cc1ccncc1 (stereo not given) | -4.86 | -2.12
COC(=O)c1[nH]c(=O)c2ccccc2c1O | -4.14 | -1.63
CC(C)NC(=O)CC(=O)NN=C1CCCC1 | -6.06 | -2.58
Cc1sc2ncn(CC(=O)Nc3ccc(Oc4ccccc4)cc3)c(=O)c2c1S(=O)(=O)N1CCN(C)CC1 | -6.04 | -1.5
COc1ccc(-c2cc(C(=O)NN=Cc3ccncc3)[nH]n2)cc1 | 2.36 | 1.03
O=C(Cn1ccc([N+](=O)[O-])n1)Nc1ccc(I)cc1 | -4.86 | -1.51
CC1(C)COC(c2ccccc2)=N1 | -5.76 | -1.78
CCOc1ccc(OCC)c(NC(=O)C2(S(=O)(=O)c3ccc(Cl)cc3)CC2)c1 | -4.65 | -1.32

SMILES | corrected activity, negative = more killing [%] | z-score
Cc1ccc(OCCCN2CCNCC2)c([N+](=O)[O-])c1 | -1.55 | -0.864
CCCCOc1ccccc1C1NC(=O)NC(C)=C1C(=O)OCC(F)(F)F (stereo not given) | -3.61 | -1.36
CCC(SC1=NCCS1)C(=O)Nc1ccc(S(N)(=O)=O)cc1 (stereo not given) | -2.81 | -1.06
O=C(NC1CCCC1)c1c[nH]c2ccc(S(=O)(=O)Nc3cccc(C(F)(F)F)c3)cc2c1=O | -7.02 | -1.72
Cc1c(C(=O)O)oc2ccc(S(=O)(=O)N3CCOCC3)cc12 | -2.57 | -0.692
COc1cc(NS(=O)(=O)c2ccc(NC(=O)c3ccc(OC)c(OC)c3)cc2)ncn1 | -3.26 | -1.01
S=C(c1nc2ccccc2[nH]1)N1CCOCC1 | -3.36 | -1.07
CCOC(=O)C1CCN(c2ccc([N+](=O)[O-])cc2S(=O)(=O)N2CCOCC2)CC1 | -3.03 | -0.939
Cc1ccccc1C(=O)N1N=C(c2ccc(F)cc2)CC1(O)C(F)(F)F (stereo not given) | -4.55 | -2.44
N#Cc1ccccc1NC(=O)CSc1nnc(N)s1 | 2.04 | 0.632
Cc1ccc(C(=O)COC(=O)c2ccc(N3C(=O)C4CCC(C)CC4C3=O)cc2)cc1[N+](=O)[O-] (stereo not given) | -2.55 | -1.37
COCCCNC(=O)C1c2ccccc2C(=O)N(C)C1c1cccs1 (stereo not given) | -4.54 | -1.13
COc1ccc(-n2c(=S)[nH]c3cc(C(=O)NCc4ccc(Cl)cc4)ccc3c2=O)cc1 | -2.4 | -0.763
COc1ccc(-n2c(=S)[nH]c3cc(C(=O)O)ccc3c2=O)cc1 | -5.11 | -1.63
O=C(NCC1CCCO1)c1ccc(COc2ccc(Cl)cc2)cc1 (stereo not given) | -2.84 | -1.58
Cc1ccc(-c2cc(C(F)(F)F)n3ncc(C(=O)N4CCC(C)CC4)c3n2)cc1 | -5.63 | -1.79
COC(=O)c1ccc(COC(=O)c2cnccn2)cc1 | -1.44 | -0.802
CCCOc1cccc(C(=O)Nc2ccc3nn(-c4ccc(OC)cc4)nc3c2)c1 | -3.41 | -1.21
O=C1C(=O)N(Cc2cccnc2)C(c2ccncc2)C1=C(O)c1ccc(F)cc1 (stereo not given) | -3.73 | -1.62
O=C(NCc1ccccc1)c1ccc2c(=O)n(-c3cc(C(F)(F)F)ccc3Cl)c(=S)[nH]c2c1 | -5.46 | -1.74
